# Assay results from PubChem BioAssay (NCI).
# Values joined by “and” are separate entries in the source; they are usually repeats but may differ in a detail not shown here. Equal values may be shown once. Compounds without any hit were thinned out: in the full panel of roughly 83,000, 20% have a hit.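 48-hour exposure, single concentration, 96-well plates; percent growth endpoint where 0 means no net growth. Active: below 10.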 Active and inactive are the calls of the source.
# System: UO-31 renal
# Experiment: NCI-60 one-dose screen, 48 h (100 = growth as untreated, 0 = no growth, -100 = all killed)
# Settings: 1 µM
# Protocol: Growth inhibition of the UO-31 human tumor cell line is measured as a screen for anti-cancer activity. Cells are grown in 96 well plates and exposed to the test compound for 48 hours. Compounds are tested at a single concentration, which is 10^-5 M for most compounds. The reported endpoint is percent growth (GI% or GIPRCNT), where numbers from 0 - 100% represent growth inhibition, and numbers from -100% - 0 represent cell death. For example, a value of 40 represents 60% growth inhibition. A value of 0 means no net growth occurred over the course of the experiment. A value of -40 indicates 40% of cells at the beginning of the experiment died by the end of the experiment. A value of -100 means all cells are dead at the end of the experiment.
# NCI-60 Human Tumor Cell Lines Screen was performed using the standard one-dose NCI protocol, which is described in more detail at https://dtp.cancer.gov/discovery_development/nci-60/default.htm.
# Compounds with GIPRCNT values below 10 were considered active. Activity score was based on GIPRCNT using the following formula: […]
# Score is 0 for GIPRCNT values of 100 or above, 50 for GIPRCNT values of 0, and 100 for GIPRCNT values of -100.
row,Structure (SMILES),growth
1,CNC(=O)c1cc(Oc2ccc(CC(=O)Nc3cc(C(C)(C)C)nn3C)cc2)ccn1,77.1% (inactive)

# Same assay, conditions: 10 µM
row,Structure (SMILES),growth
1,CNC(=O)c1cc(Oc2ccc(CC(=O)Nc3cc(C(C)(C)C)nn3C)cc2)ccn1,93.2% (inactive)
2,Cc1[nH]c(-c2nc3ccccc3[nH]2)c(C)c1C(=O)NC(C)C1CCCCC1 (stereo not given),89% (inactive)
3,O=C(O)c1sccc1O,48.1% (inactive)

# Same assay, conditions: 10 µM unless noted
row,Structure (SMILES),growth
1,CC1(C)[C@@H](OC(=O)CCC(=O)O)CC[C@]2(C)[C@H]3C(=O)C=C4[C@@H]5C[C@@](C)(C(=O)O)CC[C@]5(C)CC[C@@]4(C)[C@]3(C)CC[C@@H]12,102% (inactive) and -96.1% (active)
2,Cc1cccc(/C=C\C(=O)c2ccccc2)c1,67.3% (inactive) and 82.2% (inactive)
3,Cn1cnc([N+](=O)[O-])c1Sc1ncnc2nc[nH]c12,63.4% (inactive) and 69% (inactive)
4,CC1=C[C@H]2c3c(c(O)c(O)c4oc5cc(O)cc(O)c5c(=O)c34)[C@H](c3cc(O)c(O)c4oc5cc(O)cc(O)c5c(=O)c34)[C@H]2C(C)(C)C1,-5.69% (active) and -75.2% (active)
5,O=C1CCN(Cc2ccccc2)C(=S)N1,87.5% (inactive) and 83.7% (inactive)
6,COC(=O)[C@H]1CCCN1C(=O)C1CCCN1C(=O)[C@@H](Cc1ccccc1)NC(=S)Nc1cc(C(F)(F)F)cc(C(F)(F)F)c1 (stereo not given in full),94.6% (inactive) and 59.1% (inactive)
7,NC(=O)C1CC2C=CC1C2 (stereo not given),100% (inactive) and 86.8% (inactive)
8,CN(C)c1ccc(/C=C(\C#N)c2ccccc2)cc1,29.1% (inactive) and 53.1% (inactive) and 42.5% (inactive)
9,OCCN1CCN(CCCN2c3ccccc3Sc3ccc(Cl)cc32)CC1,36.1% (inactive) and 45.1% (inactive)
10,CN1C(=O)C(N=Nc2ccc([N+](=O)[O-])cc2)SC1=S (stereo not given),37.2% (inactive) and 49.9% (inactive)
11,CCC(C)C1(C2CCCC2)NC(=O)NC1=O (stereo not given),86.3% (inactive) and 96.6% (inactive)
12,CCOc1ccc2cc(-c3nn(CC4CCNCC4)c4ncnc(N)c34)ccc2c1,68.8% (inactive) and 45.7% (inactive)
13,N=C1N=C(N)CS1,93.2% (inactive)
14,Cc1nnc(NC/C=C/c2ccccc2)s1,87.1% (inactive) and 91.2% (inactive)
15,O=S1(=O)CC(Br)C(Br)C1 (stereo not given),64.9% (inactive) and 77% (inactive)
16,O=C(/C=C\c1ccnc2ccccc12)c1ccc([N+](=O)[O-])cc1,61.6% (inactive) and 49.7% (inactive)
17,COc1cc2c(c(OC)c1OC)-c1ccc(OC)c(=O)cc1[C@@H](NC(C)=O)CC2,35.8% (inactive) and 44% (inactive) and 21.2% (inactive)

row,Structure (SMILES),growth
1,CC(=O)c1ccccc1O,80% (inactive) and 90.5% (inactive) and 68.1% (inactive)
2,O=[N+]([O-])c1ccccc1/C=N\Nc1ccccc1,50.6% (inactive) and 47.3% (inactive)
3,CCOc1ccc2cc(-c3nn(CC4CCN(C)CC4)c4ncnc(N)c34)ccc2c1,60.7% (inactive) and 62.9% (inactive)
4,CCCCCN(CCCCC)CC(O)c1cc2c(c3ccccc13)CCCC2 (stereo not given),39.7% (inactive) and 44.7% (inactive)
5,CC(O)Cn1cnc2c1c(=O)n(C)c(=O)n2C (stereo not given),88.7% (inactive)
6,CC(C)Cc1ccc(C(C)C(=O)NCc2ccc(Cn3c(=O)sn(CCCCl)c3=O)cc2)cc1 (stereo not given),77% (inactive) and -100% (active)
7,COC(=O)c1nc(N)nc(C(=O)OC)c1C(=O)c1ccc(OC)cc1,89.6% (inactive) and 66.3% (inactive)
8,Cc1ccc(S(=O)(=O)Nc2ccc3cc([N+](=O)[O-])ccc3c2[N+](=O)[O-])cc1,47.1% (inactive) and 58.1% (inactive)
9,Cc1c(Cl)cccc1NCN1C(=O)c2ccccc2C1=O,82.8% (inactive)
10,COc1ccc(CCN(C)CCCC(C#N)(c2ccc(OC)c(OC)c2)C(C)C)cc1OC (stereo not given),63.4% (inactive) and 86.6% (inactive) and 81.2% (inactive)
11,CCNC(=O)Nc1ccc(-c2nc3c(c(N4CCOC[C@@H]4C)n2)CCN(C2COC2)C3)cc1,21.8% (inactive) and -6.18% (active)
12,O=C(O)CN(CCN(CC(=O)O)CC(=O)O)CCN(CC(=O)O)CC(=O)O,-3.87% (active) and 77.1% (inactive) and 99.1% (inactive)
13,C1CCCCNCCC1,92.5% (inactive)
14,CCN(CC)CCCC(C)N(Cc1ccccc1)CC(O)c1ccc(Cl)cc1 (stereo not given),94.7% (inactive) and 90.9% (inactive)
15,Oc1ccc(/C=C/c2ccccc2)cc1,17.8% (inactive) and 11.6% (inactive)
16,O=CC(O)C(O)C(O)CO (stereo not given),90.7% (inactive) and 78.5% (inactive)

# Same assay, conditions: 30 µM
row,Structure (SMILES),growth
1,CNC(=O)c1cc(Oc2ccc(CC(=O)Nc3cc(C(C)(C)C)nn3C)cc2)ccn1,113% (inactive)

# Same assay, conditions: 100 µM
row,Structure (SMILES),growth
1,Cc1[nH]c(-c2nc3ccccc3[nH]2)c(C)c1C(=O)NC(C)C1CCCCC1 (stereo not given),-97.8% (active)
2,O=C(O)c1sccc1O,26.7% (inactive)
